Source: PubChem
The list is not random: actives were taken first. Their share in the collection is about 1.6%.
MLLE-PAM2 inh: inhibitors of microRNA-mediated deadenylation, human PABP1 MLLE binding; P11940; GST-MLLE / FITC-PAM2 fluorescence polarization; inhibition, % at 20 µM; hit rate 0.36% among 360,000; in the data active = inhibition above about 35%, passing the limit was not always enough;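 also: plate controls were DMSO wells with GST-MLLE for no effect and wells lacking GST-MLLE protein for full effect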
PABP polyA inh: PABP-poly(A) binding inhibition; calls only at 35 µM; hit rate 1% among 290,000; PABP-poly(A) RNA binding, fluorescence polarization; P11940;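 also: calls also rest on retests at 20 µM and on dose response follow-up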
eIF4H inh: inhibitors of RNA binding by human eIF4H; Q15056; eIF4H fluorescence polarization binding assay; inhibition, % at 35 µM; hit rate 0.94% among 290,000; AID 2012;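 also: calls also rest on retests at 20 µM and on dose response follow-up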
PERK inhibitor: human PERK inhibition, primary cell-based screen; CHO PERK-DD fusion, SEAP luminescence translation reporter; hit rate 0.17% among 220,000; inhibition, % at 5.6 µM; Q9NZJ5;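 active = inhibition above the mean inhibition of all tested compounds plus 3 SD, set separately per screening campaign, cut at about 2.9% in these data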;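 also: PERK kinase domain activated by AP20187 dimerizer at 100 nM; 0% = DMSO with dimerizer and 100% = rapamycin at 8.4 µM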
eIF4E-4G inh: blocks eIF4E binding to eIF4G; P63073+Q04637; TR-FRET eIF4E-eIF4GI(517-606) binding, 2 h; inhibition, % at 21.7 µM; hit rate 0.37% among 220,000; AID 782;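 active = inhibition above about 30%, limit read from the data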;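 also: 0% = full FRET control wells and 100% = background wells lacking eIF4GI fragment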
* marks the source's active call; other numbers are inactive results; i = inactive; ? = inconclusive; nt = not tested or not shown; + = active, no number; [ ] = another dose, or the depositor's remark. Unless noted, no rule for the calls is given here.

SMILES	MLLE-PAM2 inh	PABP polyA inh	eIF4H inh	PERK inhibitor	eIF4E-4G inh
CCn1c(-c2ccco2)n[nH]c1=S	12	i	-3	-1	-2
CCn1c(C)nc2cc(C(=O)N/N=C/c3ccc(O)c(O)c3O)ccc21	25	?	?	2	78*
O=C(NCCc1nnc2ccc(SCC(=O)N3CCCC3)nn12)c1ccccc1	6	i	-8	nt	nt
O=C(N/N=C/c1ccc([N+](=O)[O-])o1)c1cc(-c2ccncc2)nc2ccccc12	0	+	68*	-1	-1
COc1ccc2c(c1)O/C(=C\c1ccco1)C2=O	-13	i	50	1	-3
Cc1cc(=O)[nH]c(SCC(=O)Nc2ccc(N3CCCCC3)cc2)n1	17	nt	nt	nt	nt
COc1ccc(NC(=O)[C@H](C)NC(=O)C2CCN(S(=O)(=O)c3ccc(C)cc3)CC2)cc1	-4	i	-9	nt	nt
COC(=O)CCCC1=CC2=CC(=O)C(C)(OC(=O)c3cccs3)C(=O)C2=CN1c1ccc(OC)cc1 (centres undefined)	2	+	59	nt	-1
CN(CC(=O)NC(=O)NCc1ccco1)Cc1nc2ccccc2c(=O)[nH]1	8	+	69*	-1	4
C[C@@H]1O[C@@H](OC[C@H]2O[C@@H](Oc3c(-c4ccc(O)c(O)c4)oc4cc(O)cc(O)c4c3=O)[C@H](O)[C@@H](O)[C@@H]2O)[C@H](O)[C@H](O)[C@H]1O	-7	+	61*	1	-4
O=C(Cc1ccc(Cl)cc1)N1CCN(c2ccccc2)CC1	4	i	2	nt	nt
CCN1CCN(c2c(/C=C3\SC(=S)N(Cc4ccco4)C3=O)c(C)c(C#N)c(=O)n2C)CC1	-93	+	?	1	-5
Cc1ccccc1NC(=O)Cc1nc(COC(=O)c2nccnc2N)cs1	-92	nt	nt	nt	nt
O=C(/C=C/c1cccc(F)c1)Nc1ccc(S(=O)(=O)N2CCOCC2)cc1	-13	nt	nt	nt	nt
Cc1c(O)ccc2cc(S(=O)(=O)c3ccccc3)c(=O)oc12	44*	i	10	nt	nt
Cc1ccc(-c2nc3c(c(SCC(=O)N4CCOCC4)n2)COC(C)(C)C3)cc1	-5	i	-4	nt	nt
CCCNC(=O)NCCc1c(C)[nH]c2ccccc12	53*	i	-2	0	-1
CCOCCn1c(=NC(=O)CSCC(=O)N2CCOCC2)sc2cc(OC)ccc21	18	i	-9	nt	nt
CN(C)CCCNc1cc(C(C)(C)C)nc2c(-c3ccc(Cl)cc3)cnn12	2	i	12	1	36*
Cc1ccc([N+](=O)[O-])cc1S(=O)(=O)Nc1ccc(O)c(Sc2ncn[nH]2)c1	41*	i	2	nt	nt
Cc1ccc2nc(-c3cccnc3)c(NC3CCCCC3)n2c1	46*	i	17	0	0
Cc1ccc(/C=C/C(O)=C2/C(=O)N(C)C3(C)CC2c2ccccc2O3)cc1 (centres undefined)	-1	i	-5	0	97*
O=Cc1ccccc1OCCOc1ccc([N+](=O)[O-])cc1	-1	i	-10	1	6
NC(=O)C1CCCN(CC(=O)Nc2ccccc2C(=O)NC2CC2)C1 (centres undefined)	15	nt	nt	nt	nt
CCCC(=O)Nc1nc(-c2ccc(Cl)s2)cs1	5	i	-3	1	-2
SMILES	MLLE-PAM2 inh	PABP polyA inh	eIF4H inh	PERK inhibitor	eIF4E-4G inh
O=C(N/N=C/c1ccco1)c1cc(-c2cccs2)[nH]n1	-3	+	60*	-1	10
COc1ccc(C2=CC(c3ccc(F)cc3)n3nnnc3N2)cc1 (centres undefined)	46*	i	0	0	5
COc1ccc(C2=CC3=C(Br)C(=O)C(C)(O)C(=O)C3=CO2)cc1 (centres undefined)	-3	+	43	nt	1
COc1ccc(-n2c(C)cc(C(=O)CSc3nn4c(=O)c(C(C)(C)C)nnc4s3)c2C)cc1	-46	i	6	0	2
CC(C)S(=O)(=O)C1=NSC2=NC(=O)/C(=C\c3ccc(-c4cccc(C(=O)O)c4)o3)C(=N)N21	-76	+	62	0	1
CC1=NN(c2ccc(Cl)cc2)C(=O)C1	13	i	7	1	-1
O=C(CSc1ccc(-c2ccco2)nn1)NCc1ccc(Cl)cc1	22	i	1	0	2
CCOC(=O)c1[nH]c(C)c(C(=O)O)c1C	nt	i	15	3.3*	2
CC(=O)c1ccc2c(c1)C1C=CCC1C(C(=O)O)N2 (centres undefined)	18	+	101*	0	31*
Nc1nc(-c2ccc(Cl)cc2)nn1C(=O)c1cccnc1	-11	i	-4	0	-13
COC(=O)C(C)N1C(=O)S/C(=C/c2cc(C)n(-c3ccccn3)c2C)C1=O (centres undefined)	-7	+	83*	-1	3
COc1ccccc1N1CCN(C(=O)C(C)CS(=O)(=O)c2ccc3c(c2)NC(=O)CS3)CC1 (centres undefined)	-9	i	56*	nt	nt
CCOc1ccc(S(=O)(=O)NC(C)C)cc1C(N)=O	6	i	6	0	-1
Cc1nc(NC(=O)c2ccccc2)sc1-c1csc(Nc2ccc(C(=O)O)cc2)n1	0	i	88	1	35*
CC(NC(=O)OCc1ccccc1)C(=O)NCC(=O)NC(Cc1ccc(OC(C)(C)C)cc1)C(=O)OC(C)(C)C (centres undefined)	-3	i	-12	0	6
O=C(Cn1sc2ccccc2c1=O)NC12CC3CC(CC(C3)C1)C2	53*	i	2	1	41*
O=C(N/N=C/C=C/c1ccco1)c1cnccn1	15	i	74	1	-2
O=C1Nc2ccccc2C(=O)C1(Cl)Cc1ccccc1 (centres undefined)	-95	i	0	0	38*
O=c1oc2ccccc2cc1-c1nc2ccccc2o1	-2	i	3	1	6
COc1ccc(CCNc2nc(C)c(C(C)=O)s2)cc1OC	40*	i	-13	nt	nt
O=C(CCN1C(=O)/C(=C/c2ccccc2Cl)SC1=S)NN1CCOCC1	25	i	-13	nt	nt
Clc1ccc(-c2nc3ncccn3c2Nc2ccc3c(c2)OCO3)cc1	-2	+	61*	0	-10
O=C(CSc1nc(O)c(Cc2ccccc2)c(=O)[nH]1)Nc1nnc(SCc2ccccc2)s1	37*	i	1	0	1
CCC1(c2ccccc2)NC(=O)N(CC(=O)NCc2ccc(OC)cc2)C1=O (centres undefined)	-10	i	-1	nt	nt
CC(C)(C)c1ccc(C(=O)N/C(=C\c2ccco2)C(=O)O)cc1	-1	i	32	0	2
SMILES	MLLE-PAM2 inh	PABP polyA inh	eIF4H inh	PERK inhibitor	eIF4E-4G inh
Cc1ccc(-c2cc(N)n(-c3ccc(F)cc3)n2)cc1	2	i	-6	3.4*	-1
Nc1nnc2cc(Br)ccc2n1	75*	nt	nt	nt	nt
COc1cc(C)c(NC(=O)C2CCN(S(=O)(=O)c3cccs3)CC2)cc1OC	-92	nt	nt	nt	nt
N#C/C(=C\c1c(N2CCOCC2)nc2ccccn2c1=O)S(=O)(=O)c1ccccc1	1	i	-5	1	0
Cn1cc(S(=O)(=O)N2CCOCC2)cc1C(=O)O	-9	nt	nt	nt	nt
COC(=O)C1=C(O)/C(=C\c2sccc2C)N=C1C	1	+	65*	1	1
Cc1nc(-c2nnc(SCC(=O)Nc3cc(Cl)cc(Cl)c3)n2C)cs1	5	i	-3	1	2
NC(N)=NS(=O)(=O)c1ccc(NC(=S)NC(=O)/C=C/c2ccco2)cc1	2	+	88	1	2
Cc1nn(CC(=O)Nc2sc3c(c2C#N)CCC(C(C)(C)C)C3)c(C)c1[N+](=O)[O-] (centres undefined)	25	i	-8	3.0*	3
CCC(CC)C(=O)Oc1c(Sc2ccccc2[N+](=O)[O-])c(C)nn1C(C)(C)C	1	i	-11	1	-1
